Experimental findings from PubChem BioAssay (Tox21) are described below.

Structures are written as SMILES. Inconclusive results are not listed. A number with no mark means an inactive call. Calls of active or inactive are those of the source. Calls come from the whole dose curve; as a rule, active = well fitted cell-killing curve with a large enough effect in the repeat runs; inconclusive = weak or mixed curves, or effect the other way; inactive = no such curve, though single readings can be large or run the other way.
% is set by controls: 0 for no effect and ±100 for the full control effect.

The nature of the test: qHTS assay to identify small molecule antagonists of the vitamin D receptor (VDR) signaling pathway - cell viability counter screen (AID 743225). Note: nearly all actives have a fitted effect of over 50% in size. The note with it: VDR-bla HEK293T viability, CellTiter-Glo luminescence, 16 h; series mostly up to 61 µM. From the text:
U.S. Tox21 Program National Center for Advancing Translational Sciences [NCATS] NIH Chemical Genomics Center [NCGC] U.S. Environmental Protection Agency [EPA] National Institutes of Environmental Health Sciences [NIEHS] National Toxicology Program [NTP] U.S. Food and Drug Administration [FDA] Tox21 Assay Overview: The vitamin D receptor (VDR), a member of nuclear hormone receptor superfamily, plays a critical role in calcium homeostasis and bone metabolism. It is also involved in cell differentiation and growth, and thrombogenicity. To identify the compounds that inhibit VDR signaling, the VDR-UAS-bla HEK 293T cell line (Invitrogen, Carlsbad, CA, USA) containing a beta-lactamase reporter gene under the control of an upstream activator sequence (UAS) was used to screen the Tox21 10K compound library. The cytotoxicity of the Tox21 compound library against the VDR-bla cell line was tested in parallel by measuring the cell viability using CellTiter-Glo assay (Promega, Madison, WI) in the same wells.
Tox21 Assay Protocol Summary: VDR-bla cells were dispensed at 2,000 cells/5 uL of assay medium per well into black wall/clear-bottom 1536-well plates using a Multidrop Combi (Thermo Fisher Scientific, Waltham, MA) dispenser. After the assay plates were incubated at a 37C and 5% CO2 for 4 h, 23 nL of compounds dissolved in DMSO, positive controls or DMSO only was transferred to the assay plate by a Pintool station (Kalypsys, San Diego, CA), followed by addition of 1 uL of 1-alpha, 25-Dihydroxy Vitamin D3 (3 nM, final concentration in the wells) using a Bioraptr Flying Reagent Dispenser (FRD) workstation (Beckman Coulter, Indianapolis, IN). The plates were incubated at 37C and 5% CO2 for 16 h, and then 1 uL of LiveBLAzerTM B/G FRET substrate was added using a Bioraptr FRD. The plates were incubated at room temperature for 2 h and fluorescence intensity was measured by an Envision plate reader (PerkinElmer, Shelton, CT). For cell viability readout that measures cytotoxicity, 3 ul/well of CellTiter-Glo reagent was added into the assay plates using a Bioraptr FRD. After 30 min incubation at room temperature, the luminescence intensity in the plates was measured using a ViewLux plate reader (PerkinElmer).
A general note: Quantitative high-throughput screening tests each substance at several concentrations.
With `C=CC(=O)N1CCOCC1`, the molecule was called inactive. For the molecule `CCN1CCN(c2cc3c(cc2F)c(=O)c(C(=O)O)cn3C2CC2)CC1`, the molecule was called inactive. On the same count and under the same terms, as for `C#CC(O)C(CC)CCCC` (stereo not given), the entry is “inactive”. As to `NC(=S)Nc1cccc2ccccc12`, the viability change, negative = cytotoxic was -0.0846% [at 6.95 µM]. For the molecule `C=C(C)C(=O)OCCCCCCCCCCCCCCCCCC`, the result was inactive. On the same count and under the same terms, the result for `CCCCOCC(C)OCC(C)O` (stereo not given) reads “inactive”. Same read-out and setting: the result for `CC(CCO)CCCC(C)(C)O` (stereo not given) reads “inactive”.

With `CC1(C)OC(=O)Nc2ccc(Br)cc21`, the molecule was classed as inactive.

As to `CC(C)CCCCCCN`, the molecule was called inactive. Same read-out and setting: the result for `COCc1ccc(COC)cc1` reads “inactive”; that for `CO[Si](OC)(OC)OC`, “inactive”. Same read-out and setting: the result for `CCCCCCCCCCCCCCCCCCOCC(O)CO` (stereo not given) reads “inactive”. In the case of `CC12CCC(CC1=O)C2(C)C` (stereo not given), the outcome was inactive. In the case of `CSc1ccc(C=O)cc1`, the outcome was inactive.

As to `COc1cccc(OC)c1`, the call was inactive. In the case of `C#CC(C)(O)CC(C)C` (stereo not given), the molecule was classed as inactive.

Consider `CC(C)(C)C(=O)/C=C/c1ccc(Cl)cc1`, for which the molecule was called inactive.

For `CC(C)(O)Cc1ccccc1`, the molecule was classed as inactive. Still for that read-out and setting: as for `c1ccc(SCCSc2ccccc2)cc1`, the entry is “inactive”; as for `CNC(=O)c1c(I)c(NC(=O)CCCCC(=O)Nc2c(I)c(C(=O)O)c(I)c(C(=O)NC)c2I)c(I)c(C(=O)O)c1I`, “inactive”. Take `CC1=CCC2C(C1)C2(C)C` (stereo not given): the outcome was inactive. Same read-out and setting: the result for `C=C(C)C1CC=C(C)C(O)C1` (stereo not given) reads “inactive”. Still for that read-out and setting: as for `NC(=O)Nc1nc2ccccc2[nH]1`, the entry is “inactive”. On to `CN(C)C(=O)C(CCN1CCC(O)(c2ccc(Cl)cc2)CC1)(c1ccccc1)c1ccccc1`, for which the result was inactive. On the same count and under the same terms, the result for `O=S(=O)(c1cccc2cnccc12)N1CCCNCC1` reads “inactive”.

For the molecule `CCO[Si](C)(OCC)OCC`, the result was inactive.

For `C1=C\CC/C=C\CC/C=C\CC/1`, the result was inactive.

As for `O=[N+]([O-])c1ccc(CCO)cc1`, the result was inactive. Turning to `CCOC(=O)Cn1c(=O)sc2cccc(Cl)c21`, the molecule was called inactive. The same measure, in the same setting: as for `CCCCCN(CCCCC)C(=O)C(CCC(=O)O)NC(=O)c1ccc(Cl)c(Cl)c1` (stereo not given), the entry is “inactive”; as for `CC1=CC(C)C(C=O)C(C)C1` (stereo not given), “inactive”.

Turning to `CC/C=C\C#N`, the molecule was classed as inactive. For `OCC(CO)(CO)COCC(CO)(CO)CO`, the molecule was called inactive. Turning to `NC(=O)c1ncn([C@@H]2O[C@H](CO)[C@@H](O)[C@H]2O)c1O`, the result was inactive.

For the molecule `NC(N)=NS(=O)(=O)c1ccc(N)cc1`, the outcome was inactive. On the same count and under the same terms, as for `CCCCCCC(=O)OCC`, the entry is “inactive”; as for `CC(C)c1ccc2oc3nc(N)c(C(=O)O)cc3c(=O)c2c1`, “inactive”. On the same count and under the same terms, as for `CC(C)c1cccc(O)c1`, the entry is “inactive”. Still for that read-out and setting: as for `CCC(=O)/C=C/c1ccc(OC)cc1`, the entry is “inactive”; as for `Cc1ccc(Nc2ccc(O)c3c2C(=O)c2ccccc2C3=O)cc1`, “inactive”.
